Data from the supplement of paper PMC11732987, “Enantioselective OTUD7B fragment discovery through chemoproteomics screening and high-throughput optimisation” (Communications Chemistry, 2025).

Columns and labels:
Assay in all cases: log2 ratio of Biotin-Ahx-Ub-VS probe labelling (fragment/DMSO); higher = less target engagement (more negative = stronger competition), active = hit call of the paper (q ≤ 0.05, log2 ratio ≤ -1)
Details in all cases: compound concentration: 200 uM; treatment time: 3 h
OTUD6B = target: T1, OTUD6B (UniProt Q8N6M0)
T1 sequence (whole entry): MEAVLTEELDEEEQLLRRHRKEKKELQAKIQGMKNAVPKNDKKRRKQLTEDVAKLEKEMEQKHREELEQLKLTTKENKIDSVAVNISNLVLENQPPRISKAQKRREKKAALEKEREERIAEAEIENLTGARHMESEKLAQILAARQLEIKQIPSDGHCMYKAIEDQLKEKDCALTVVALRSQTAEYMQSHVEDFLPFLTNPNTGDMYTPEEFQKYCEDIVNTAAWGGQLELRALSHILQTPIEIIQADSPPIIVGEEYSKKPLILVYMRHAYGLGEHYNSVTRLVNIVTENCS
How it was run: (§1)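 Labelling with Biotin-Ahx-Ub-VS (0.5 µM final, 1 h) followed a 3 h triplicate treatment of HEK293T lysate (495 µg per sample, Tris/CHAPS/IGEPAL buffer with protease inhibitors) with fragment at 200 µM or vehicle. Labelled DUBs were NeutrAvidin-enriched, digested with LysC and trypsin, and run by diaPASEF LC-MS/MS. The values, average log2 fragment/vehicle ratios by unpaired t-test, come from global-median-normalised Spectronaut label-free quantities. Proteins with ≥2 unique peptides were used.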

OTUD7B = target: T2, OTUD7B (UniProt Q6GQQ9)
T2 sequence (whole entry): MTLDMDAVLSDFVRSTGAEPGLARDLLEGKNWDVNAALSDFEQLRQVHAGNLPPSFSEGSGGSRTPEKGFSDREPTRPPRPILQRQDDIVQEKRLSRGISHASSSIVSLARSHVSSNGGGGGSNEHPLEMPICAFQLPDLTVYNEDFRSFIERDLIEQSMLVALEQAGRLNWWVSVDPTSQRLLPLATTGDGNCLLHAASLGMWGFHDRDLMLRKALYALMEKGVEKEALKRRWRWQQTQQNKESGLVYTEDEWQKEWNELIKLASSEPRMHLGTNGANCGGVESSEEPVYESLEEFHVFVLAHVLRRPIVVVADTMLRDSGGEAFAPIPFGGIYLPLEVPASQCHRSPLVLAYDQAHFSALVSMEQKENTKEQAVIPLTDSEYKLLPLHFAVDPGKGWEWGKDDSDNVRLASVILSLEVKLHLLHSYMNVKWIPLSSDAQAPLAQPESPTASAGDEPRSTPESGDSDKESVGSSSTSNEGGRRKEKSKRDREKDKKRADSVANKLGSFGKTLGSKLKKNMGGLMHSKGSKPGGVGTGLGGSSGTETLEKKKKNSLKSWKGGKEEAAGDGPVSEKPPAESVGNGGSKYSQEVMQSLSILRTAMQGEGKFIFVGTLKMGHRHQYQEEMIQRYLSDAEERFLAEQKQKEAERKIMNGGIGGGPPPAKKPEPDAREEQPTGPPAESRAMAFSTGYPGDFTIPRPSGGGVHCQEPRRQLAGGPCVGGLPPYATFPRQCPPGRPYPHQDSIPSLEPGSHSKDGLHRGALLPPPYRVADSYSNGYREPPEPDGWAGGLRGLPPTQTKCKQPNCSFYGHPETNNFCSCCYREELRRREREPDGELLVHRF
How it was run: as §1

PRPF8 = PRPF8 (UniProt Q6P2Q9)
How it was run: as §1

PSMD7 = target: T3, PSMD7 (UniProt P51665)
T3 sequence (whole entry): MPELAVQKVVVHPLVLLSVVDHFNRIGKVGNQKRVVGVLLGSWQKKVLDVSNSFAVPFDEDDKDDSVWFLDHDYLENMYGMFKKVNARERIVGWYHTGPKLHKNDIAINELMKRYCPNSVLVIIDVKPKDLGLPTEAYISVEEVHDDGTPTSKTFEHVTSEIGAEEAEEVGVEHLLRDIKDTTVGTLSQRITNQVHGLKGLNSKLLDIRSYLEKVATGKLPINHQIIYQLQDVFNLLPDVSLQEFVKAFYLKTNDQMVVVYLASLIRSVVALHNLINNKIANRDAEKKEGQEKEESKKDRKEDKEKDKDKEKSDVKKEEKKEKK
How it was run: as §1

UCHL1 = UCHL1 (UniProt P09936)
How it was run: as §1

UCHL3 = target: T4, UCHL3 (UniProt P15374)
T4 sequence (whole entry): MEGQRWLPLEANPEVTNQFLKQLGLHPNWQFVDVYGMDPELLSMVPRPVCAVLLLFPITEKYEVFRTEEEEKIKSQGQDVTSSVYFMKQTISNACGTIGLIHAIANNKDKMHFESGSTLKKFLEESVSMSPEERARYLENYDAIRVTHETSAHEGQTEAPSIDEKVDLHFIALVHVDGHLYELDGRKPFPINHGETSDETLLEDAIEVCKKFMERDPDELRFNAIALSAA
How it was run: as §1

UCHL5 = target: T5, UCHL5 (UniProt Q9Y5K5)
T5 sequence (whole entry): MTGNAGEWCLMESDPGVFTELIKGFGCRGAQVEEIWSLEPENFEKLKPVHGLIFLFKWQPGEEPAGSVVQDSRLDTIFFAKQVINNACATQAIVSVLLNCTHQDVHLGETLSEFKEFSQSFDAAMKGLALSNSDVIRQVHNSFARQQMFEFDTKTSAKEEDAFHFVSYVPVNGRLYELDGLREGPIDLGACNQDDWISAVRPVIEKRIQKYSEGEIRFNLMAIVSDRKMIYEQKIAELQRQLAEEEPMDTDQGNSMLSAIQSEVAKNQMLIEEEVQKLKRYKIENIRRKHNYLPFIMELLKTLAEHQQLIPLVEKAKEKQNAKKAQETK
How it was run: as §1

USP10 = USP10 (UniProt Q14694)
How it was run: as §1

USP15 = target: T6, USP15 (UniProt Q9Y4E8)
T6 sequence (whole entry): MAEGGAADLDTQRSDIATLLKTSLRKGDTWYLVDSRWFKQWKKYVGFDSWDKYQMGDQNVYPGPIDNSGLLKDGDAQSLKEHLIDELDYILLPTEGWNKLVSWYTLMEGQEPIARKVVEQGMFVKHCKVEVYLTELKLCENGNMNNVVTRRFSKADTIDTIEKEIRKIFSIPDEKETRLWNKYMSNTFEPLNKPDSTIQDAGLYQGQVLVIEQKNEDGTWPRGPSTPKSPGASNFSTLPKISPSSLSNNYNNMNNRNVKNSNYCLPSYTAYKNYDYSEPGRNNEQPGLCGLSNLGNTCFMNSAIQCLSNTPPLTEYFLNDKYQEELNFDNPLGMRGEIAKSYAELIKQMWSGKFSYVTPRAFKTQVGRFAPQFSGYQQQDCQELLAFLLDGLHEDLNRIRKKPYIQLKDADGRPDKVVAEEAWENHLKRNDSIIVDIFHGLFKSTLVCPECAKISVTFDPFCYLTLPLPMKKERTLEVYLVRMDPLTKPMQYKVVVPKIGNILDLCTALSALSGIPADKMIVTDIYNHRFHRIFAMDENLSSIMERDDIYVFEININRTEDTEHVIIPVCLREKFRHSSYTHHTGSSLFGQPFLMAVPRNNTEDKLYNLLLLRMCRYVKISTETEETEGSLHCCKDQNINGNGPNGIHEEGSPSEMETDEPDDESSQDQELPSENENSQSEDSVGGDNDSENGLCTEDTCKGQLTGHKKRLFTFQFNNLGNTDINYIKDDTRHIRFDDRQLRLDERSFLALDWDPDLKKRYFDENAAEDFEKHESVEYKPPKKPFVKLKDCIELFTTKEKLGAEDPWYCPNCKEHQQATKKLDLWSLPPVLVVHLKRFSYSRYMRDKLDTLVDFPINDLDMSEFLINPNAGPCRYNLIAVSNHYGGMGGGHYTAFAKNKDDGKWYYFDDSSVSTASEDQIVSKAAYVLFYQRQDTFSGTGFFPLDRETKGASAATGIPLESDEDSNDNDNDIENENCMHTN
How it was run: as §1

USP16 = USP16 (UniProt Q9Y5T5)
How it was run: as §1

Measured: log2 ratio of Biotin-Ahx-Ub-VS probe labelling

Sequence of USP16 (Q9Y5T5 whole entry, looked up): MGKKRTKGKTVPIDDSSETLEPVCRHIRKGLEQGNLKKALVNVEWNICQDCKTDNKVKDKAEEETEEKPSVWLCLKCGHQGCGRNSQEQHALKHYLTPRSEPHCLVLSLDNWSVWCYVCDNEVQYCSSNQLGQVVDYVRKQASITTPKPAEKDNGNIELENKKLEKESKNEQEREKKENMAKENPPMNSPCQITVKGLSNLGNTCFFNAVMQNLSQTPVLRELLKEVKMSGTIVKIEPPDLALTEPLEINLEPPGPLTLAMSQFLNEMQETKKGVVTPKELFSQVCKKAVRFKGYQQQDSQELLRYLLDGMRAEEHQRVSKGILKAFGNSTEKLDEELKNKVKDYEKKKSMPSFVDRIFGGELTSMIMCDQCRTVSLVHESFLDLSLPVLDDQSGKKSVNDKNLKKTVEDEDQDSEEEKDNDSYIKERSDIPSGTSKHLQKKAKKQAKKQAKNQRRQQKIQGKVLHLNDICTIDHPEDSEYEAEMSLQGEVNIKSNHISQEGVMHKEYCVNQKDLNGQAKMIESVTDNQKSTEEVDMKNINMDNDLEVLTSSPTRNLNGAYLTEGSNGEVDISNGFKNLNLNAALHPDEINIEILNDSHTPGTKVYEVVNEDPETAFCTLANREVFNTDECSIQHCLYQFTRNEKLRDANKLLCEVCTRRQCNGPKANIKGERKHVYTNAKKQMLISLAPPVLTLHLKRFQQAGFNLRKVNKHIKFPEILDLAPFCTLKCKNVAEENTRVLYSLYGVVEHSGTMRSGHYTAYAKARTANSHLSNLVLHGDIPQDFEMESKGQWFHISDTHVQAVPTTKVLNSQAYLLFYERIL
Sequence of UCHL1 (P09936 whole entry, looked up): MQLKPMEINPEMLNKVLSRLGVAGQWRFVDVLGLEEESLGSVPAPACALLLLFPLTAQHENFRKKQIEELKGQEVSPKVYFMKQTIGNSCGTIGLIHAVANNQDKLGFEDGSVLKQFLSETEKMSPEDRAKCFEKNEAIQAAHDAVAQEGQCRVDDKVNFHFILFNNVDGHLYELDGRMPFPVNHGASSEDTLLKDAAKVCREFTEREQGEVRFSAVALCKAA
Sequence of USP10 (Q14694 whole entry): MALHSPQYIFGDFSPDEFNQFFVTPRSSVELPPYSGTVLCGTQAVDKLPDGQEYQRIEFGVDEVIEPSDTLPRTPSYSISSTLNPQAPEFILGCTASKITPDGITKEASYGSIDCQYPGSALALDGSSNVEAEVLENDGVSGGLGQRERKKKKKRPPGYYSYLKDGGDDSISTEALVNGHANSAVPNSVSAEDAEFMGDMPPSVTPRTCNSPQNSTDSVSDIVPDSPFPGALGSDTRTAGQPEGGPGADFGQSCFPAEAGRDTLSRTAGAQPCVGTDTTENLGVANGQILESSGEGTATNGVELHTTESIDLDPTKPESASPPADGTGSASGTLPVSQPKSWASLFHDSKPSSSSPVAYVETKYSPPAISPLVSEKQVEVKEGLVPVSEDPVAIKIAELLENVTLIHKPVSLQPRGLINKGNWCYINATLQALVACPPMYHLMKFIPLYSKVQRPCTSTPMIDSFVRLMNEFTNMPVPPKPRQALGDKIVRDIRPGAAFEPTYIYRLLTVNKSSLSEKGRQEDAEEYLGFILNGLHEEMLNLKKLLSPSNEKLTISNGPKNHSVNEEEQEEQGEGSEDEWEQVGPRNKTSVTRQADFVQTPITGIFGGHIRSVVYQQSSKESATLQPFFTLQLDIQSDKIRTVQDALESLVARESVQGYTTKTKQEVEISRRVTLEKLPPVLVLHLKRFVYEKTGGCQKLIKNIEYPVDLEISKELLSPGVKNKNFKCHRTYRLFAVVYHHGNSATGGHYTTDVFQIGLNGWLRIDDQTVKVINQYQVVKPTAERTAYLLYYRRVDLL

CC(=O)Nc1ccc(NC(=O)CCl)cc1
inactive: OTUD6B -0.276 | PRPF8 0.0134 | PSMD7 -0.163 | UCHL1 -0.918 | UCHL3 0.206 | UCHL5 -0.201 | USP10 -0.113 | USP15 -0.154 | USP16 -0.288
active: OTUD7B -1.13
